ELG1 genotox – qHTS screen for small molecules that induce genotoxicity in human embryonic kidney (HEK293T) cells expressing luciferase-tagged ELG1; HEK293T ELG1-luciferase reporter, luminescence, 16 h; Potency, µM (series often up to 46 µM), for inactives: top-dose activity change, positive = activation, hits mostly activators; actives 1.3% (n = 330,000); AID 504466, 2011; note: % of control where 0% means no effect; nearly all actives have a fitted effect of over 60% in size
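Step 1: seed 2,000 HEK293T ELG1-luciferase cells per well. Step 2: add compound or DMSO, incubate 16 hr at 37 °C. Step 3: ONE-Glo, 30 min at room temperature, read luminescence.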
NPC1 promoter act – qHTS Assay for NPC1 Promoter Activators. Huh7 NPC1 promoter luciferase reporter, 24 h. Potency, µM (doses to about 9.22 µM), inactives show at the highest dose activation, hits mostly activators. actives 2.4% (n = 320,000); note: % of control where 0% means no effect; nearly all actives have a fitted effect of over 60% in size
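Cells: Huh7 expressing luciferase under the NPC1 promoter, 1500/well. Seeded 2 h, compound added, incubated 24 h at 37 °C. Luciferase reagent, 10 min ambient, then luminescence.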
SMN2 splice enh – qHTS Assay for Enhancers of SMN2 Splice Variant Expression | HEK293 SMN2-luciferase splicing reporter, luminescence, 30-36 h | Potency, µM (highest dose often 46.1 µM), without a hit: at the highest dose activity change, positive = activation, actives largely listed as activators | actives 2.8% (n = 210,000) | AID 1458, 2008; note: % of control where 0% means no effect; nearly all actives have a fitted effect of over 55% in size
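qHTS luciferase splicing reporter: luminescence rises when SMN2 exon 7 is included in transfected HEK293 cells. Compound exposure lasted 30-36 h at 37C, with 4.5 mM final sodium butyrate as control, followed by a ONE-Glo read.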
FLuc counter – qHTS profiling assay for firefly luciferase inhibitor/activator using purifed enzyme and Km concentrations of substrates (counterscreen for miR-21 project); Potency, µM (top dose mostly 57.5 µM), without a hit: at the highest dose activity change, negative = inhibition, most hits filed as inhibitors; AID 588342, 2011; actives 6.9% (n = 360,000); purified FLuc, Km substrates, luminescence inhibition; Luciferin 4-monooxygenase (Photinus pyralis), P08659;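 note: plate controls were vehicle for no effect and reference inhibitor for full effect; nearly all actives have a fitted effect of over 55% in size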
Target sequence (P08659 whole entry, looked up): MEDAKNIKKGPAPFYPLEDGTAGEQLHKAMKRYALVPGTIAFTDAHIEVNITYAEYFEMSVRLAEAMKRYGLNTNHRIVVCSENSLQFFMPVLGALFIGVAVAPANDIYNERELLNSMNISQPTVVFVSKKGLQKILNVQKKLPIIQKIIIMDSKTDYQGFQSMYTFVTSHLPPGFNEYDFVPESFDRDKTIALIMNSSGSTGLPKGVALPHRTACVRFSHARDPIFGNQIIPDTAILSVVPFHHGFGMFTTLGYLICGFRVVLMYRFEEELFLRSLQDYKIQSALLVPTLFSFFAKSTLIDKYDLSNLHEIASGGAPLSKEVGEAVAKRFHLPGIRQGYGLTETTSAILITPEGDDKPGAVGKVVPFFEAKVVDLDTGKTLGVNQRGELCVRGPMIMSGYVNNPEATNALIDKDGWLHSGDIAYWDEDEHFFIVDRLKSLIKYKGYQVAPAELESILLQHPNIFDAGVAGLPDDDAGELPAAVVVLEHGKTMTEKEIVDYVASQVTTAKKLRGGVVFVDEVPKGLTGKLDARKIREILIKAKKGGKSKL
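Purified P. pyralis luciferase (10nM final) with 10uM D-luciferin and 10uM ATP (Km levels) in 50mM Tris acetate pH 7.5, 10mM Mg acetate, 0.01% Tween-20, 0.05% BSA; qHTS 6-point titration, ~60 µM downward; luminescence read.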
Luc counter – Counterscreen for Luciferase (Kinase-Glo TM) Inhibition; AID 1379, 2008; actives 0.28% (n = 200,000); Luciferin 4-monooxygenase (Photuris pensylvanica), Q27757; Potency, µM (titrated, usually from 38.3 µM), for inactives: top-dose activity change, negative = inhibition, most hits filed as inhibitors; Kinase-Glo luciferase, ATP luminescence, 8 min; note: % is set by controls: 0 for no effect and ±100 for the full control effect; nearly all actives have a fitted effect of over 60% in size
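Compound is pinned into ATP-containing buffer (10 uM ATP, imidazole pH 7.2, 7 mM MgCl2). Kinase-Glo luciferase reagent is then added. Light output is recorded following an 8-min room-temperature incubation.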
Rab9 prom act – qHTS Assay for Rab9 Promoter Activators. AID 485297, 2010. actives 2.8% (n = 320,000). Potency, µM (top dose mostly 9.22 µM), without a hit: at the top dose activation, negative = inhibition, hits mostly activators. Huh7 Rab9 promoter-luciferase reporter, luminescence, 24 h; note: % of control where 0% means no effect; nearly all actives have a fitted effect of over 60% in size
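Luminescence from Amplite-detected luciferase (10 minutes, ambient) reports Rab9 promoter activation. Before that, stable Rab9-luciferase Huh7 cells (1500/well, reduced-serum OP-MEM I plus 10% FBS) were exposed to compound for 24 hours at 37C.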
Numbers without * were called inactive; ? = inconclusive; · = no result given; [ ] = another dose, or the depositor's remark. A selection: hits, their analogues and other compounds. The true share with any hit is near 7.3%. Calls come from the whole dose curve; as a rule, active = well fitted curve in the direction sought with a large enough effect; inconclusive = small, poorly fitted or top-dose-only effect, or another doubt; inactive = no such curve, though single readings can be large; an effect the other way counts as inactive or inconclusive. Potency is the fitted concentration of half-maximal effect.

SMILES	ELG1 genotox	NPC1 promoter act	SMN2 splice enh	FLuc counter	Luc counter	Rab9 prom act
CN(C)/C=C/c1oc2ccc(O)cc2c1[N+](=O)[O-]	?	26%	20%	?	-5%	3.2µM*
O=C(Nc1ccccc1)C1CC(=O)N(c2ccc3c4c(cccc24)CC3)C1 (centres undefined)	-2%	-6%	14%	3%	3%	-4%
CCOc1ccc(C(=O)Nc2ccc3c(c2)OCCO3)cc1	2.3µM*	0.5µM*	·	2.1µM*	·	0.4µM*
Cc1noc(C)c1C(=O)N1CCC2(CCN(C(=O)Nc3ccccc3)CC2)CC1	·	·	-18%	·	1%	·
CCC1(CC)Nc2ccccc2C(=O)N1c1ccc(NC(C)=O)cc1	?	19%	4%	-12%	14%	?
CCCNC(=O)NNC(=O)c1cc(-c2ccc3c(c2)OCO3)nc2ccccc12	0%	1%	·	13µM*	·	-7%
O=C(NCCc1ccc2c(c1)OCCO2)c1cc(F)cc(F)c1	11%	11%	·	-19%	·	12%
COc1ccc(C2=NN(C(=O)CSc3nc(=O)n4cccc(C)c4n3)C(c3ccc(C)cc3)C2)cc1 (centres undefined)	?	-2%	·	5%	·	-5%
N#Cc1ccsc1NC(=O)CN(Cc1ccccc1)Cc1ccccc1	0%	-4%	-25%	-16%	4%	-4%
O=C(O)c1cccc(-c2nc(-c3ccccc3C(F)(F)F)no2)c1	·	·	·	0.17µM*	·	·
O=C(COC(=O)c1cnccn1)NCCc1ccccc1	1%	2%	-9%	0%	11%	4%
CC(=O)Nc1cccc(Oc2ccc(-c3noc(C)n3)cc2)c1	9.2µM*	3.2µM*	10µM*	12µM*	3%	1.6µM*
Cc1cc(/C=C2\C(=O)NN(c3ccccc3)C2=O)c(C)n1-c1ccccc1O	?	2.8µM*	·	1.3µM*	·	2.8µM*
O=C(NN1C(=O)/C(=C/c2ccc(O)cc2)SC1=S)c1ccccc1O	-5%	-1%	·	?	·	-7%
COc1ccccc1/C=C/C=N/NC(=O)c1cc(-c2ccc(C)o2)[nH]n1	-13%	1%	·	15µM*	·	0%
O=C(Nc1ccccc1F)C(=O)c1cn(CC(=O)N2CCCCC2)c2ccccc12	-2%	14%	?	5.4µM*	-4%	30%
CCCC(=O)N1c2ccccc2[C@@H](N(C(C)=O)c2ccccc2)C[C@H]1C	0%	-2%	6%	1%	1%	5%
CCCCc1nn(-c2cc(Cl)ccc2OC)c2c1C(=O)CCC2	-2%	1%	-12%	-1%	1%	2%
Cc1csc2nc(CSc3nc4ccccc4o3)cn12	?	4µM*	13%	21µM*	-23%	?
CCSc1oc(-c2ccc(F)cc2)nc1S(=O)(=O)c1ccc(C)cc1	·	·	-3%	-8%	·	·
O=C(Nc1ccc(O)cc1)c1cc2ccccc2c(=O)s1	3%	4µM*	·	?	-2%	?
CC(=O)Nc1cccc(-n2nnc(SCC(=O)c3ccccc3)n2)c1	?	2.8µM*	·	17µM*	·	3.2µM*
CCSc1nc2c(sc3nc(C)cc(C)c32)c(=O)[nH]1	-3%	-2%	11%	5%	3%	-5%
Nc1ccc2nc(-c3cccs3)[nH]c2c1	?	?	22µM*	11µM*	-23%	2.5µM*
Cc1ccccc1CNC(=O)Nc1cccs1	8%	29%	15%	21µM*	-5%	25%
SMILES	ELG1 genotox	NPC1 promoter act	SMN2 splice enh	FLuc counter	Luc counter	Rab9 prom act
Cc1sc2nc(SCC(=O)NCCO)n(-c3ccccc3)c(=O)c2c1C	6%	-1%	·	1%	0%	-5%
CNC(=O)/C(C#N)=C/c1ccc(-c2nc3ccccc3s2)o1	?	2.8µM*	·	?	·	1.4µM*
COCC(=O)/C=C1\Sc2ccccc2N1C	16%	1%	16%	-8%	4%	0%
Cc1ccc(NC(=O)c2ncn[nH]2)cc1	8%	10%	15%	17µM*	-1%	2%
CCOC(=O)c1c(C)[nH]c(C(=O)OCC(=O)c2ccccc2)c1C	0.92µM*	0.5µM*	·	0.85µM*	·	0.45µM*
Cc1cc(OCC(=O)N2CCCCCC2)ccc1[N+](=O)[O-]	?	?	13µM*	17µM*	0%	?
Cc1nc2ncnn2c(C)c1Cc1cccc(C(F)(F)F)c1	6%	-4%	-2%	-2%	-1%	-2%
COc1cc(C2Nc3ccccc3C(=O)N2c2ccccc2)ccc1O (centres undefined)	?	27%	13%	-8%	-2%	29%
Cc1ccc(CC(=O)Nc2ncc([N+](=O)[O-])s2)cc1	18%	?	13µM*	15µM*	0%	?
CC(=O)c1ccc(NC(=O)CSc2nc(-c3ccc(C)cc3)nc3c2c(=O)n(C)c(=O)n3C)cc1	·	·	·	-1%	·	·
CN1C2CCC1/C(=C/c1cccn1C)C(=O)/C2=C\c1cccn1C	-10%	-2%	-50%	1%	-5%	-1%
CSc1nsc(NC(=O)OCc2ccc(Cl)cc2)n1	-2%	2%	·	24µM*	·	0%
CC1CCc2sc(C(=O)Nc3ccc(C(N)=O)cc3)cc2C1 (centres undefined)	?	?	·	2.4µM*	·	25%
CC(C)=CCN1CCN(Cc2c(C)nn(C)c2Cl)CC1CCO (centres undefined)	-1%	-1%	-4%	4%	0%	-3%
CCn1ccc(C(=O)Nc2cccc(Cl)c2)n1	?	3.5µM*	13µM*	11µM*	-1%	1.4µM*
COc1ccc(C(CNC(=O)CNC(=O)c2ccc(F)cc2)N2CCCC2)cc1 (centres undefined)	-1%	0%	·	2%	·	-6%
CCOc1cccc(-c2cc(C(=O)N3N=C(C)CC3(O)C(F)F)c3ccccc3n2)c1 (centres undefined)	-2%	-10%	3%	24µM*	0%	-5%
COc1ccc(/C=N/NC(=O)C(=O)Nc2ccccn2)cc1OC	0%	-1%	-21%	-13%	0%	11%
Cc1nn(C)cc1/C=C1\SC(=S)NC1=O	0%	-1%	2%	?	-1%	-1%
CC(=O)c1cccc(NC(=O)CCCOc2ccc(C)cc2)c1	-2%	0%	-20%	-13%	2%	9%
COc1ccc(-c2nc3sc(CCNC(=O)c4ccccc4C)c(C)n3n2)cc1	·	·	·	17µM*	·	·
CC(C)(C)c1ccc(C(=O)NC(=S)Nc2nc3c(s2)CCCC3)cc1	?	28%	-52%	5.4µM*	1%	?
S=c1[nH]nc(-c2ccc(Cl)cc2)n1/N=C/c1ccco1	0%	4%	·	4%	·	-11%

Bioassay records: PubChem, National Center for Advancing Translational Sciences (NCATS)
